This note sets out measurements from paper PMC7862700, “An all-to-all approach to the identification of sequence-specific readers for epigenetic DNA modifications on cytosine”.

Holding throughout (test): DAPPL (digital affinity profiling via proximity ligation, sequencing); 10 mM Tris-HCl pH 7.5, 50 mM NaCl, 1 mM DTT, 4% glycerol, room temperature, 30 min; GST-TFs on glutathione beads, 16-mer random dsDNA library, 0.1% formaldehyde crosslink after washing; high values mean tight binding
Conditions in all cases: protein: recombinant; tags: N-terminal GST; dsDNA, one strand shown

For test [1], the target named is T1, FLI1 (Homo sapiens, UniProt Q01543 1-452).
T1 sequence: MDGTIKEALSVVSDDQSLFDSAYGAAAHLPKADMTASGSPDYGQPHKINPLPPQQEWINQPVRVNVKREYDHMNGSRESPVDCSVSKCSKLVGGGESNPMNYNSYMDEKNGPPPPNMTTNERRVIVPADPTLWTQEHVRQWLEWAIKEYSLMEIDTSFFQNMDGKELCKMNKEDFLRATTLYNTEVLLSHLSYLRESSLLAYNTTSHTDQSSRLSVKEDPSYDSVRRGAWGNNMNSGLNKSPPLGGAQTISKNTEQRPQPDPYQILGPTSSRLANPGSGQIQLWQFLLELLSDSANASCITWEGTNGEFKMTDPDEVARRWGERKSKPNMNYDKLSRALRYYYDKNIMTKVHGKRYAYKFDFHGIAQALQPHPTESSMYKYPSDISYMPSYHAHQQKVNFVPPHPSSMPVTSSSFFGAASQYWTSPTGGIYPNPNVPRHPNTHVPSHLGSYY
The method, boiled down: (§1)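 The binding signal reported is, for every hexamer, its read frequency for a factor over its read frequency for the tag-only sample. Reads came from pools of yeast-expressed, GST-fused human transcription factors on glutathione beads, barcoded with DNA and mixed with that sample, which were incubated with 200 nmole of a random double-stranded 16-mer DNA library in Tris/NaCl/DTT/glycerol buffer at room temperature for 30 min. After washing, the pools were crosslinked with 0.1% formaldehyde, proximity-ligated with BsaI/T4 ligase for 1 h at 37 °C, PCR-amplified and sequenced on an Illumina NextSeq500.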

Test [2] addresses T2, ELK1 (Homo sapiens, UniProt P19419 1-428).
T2 sequence: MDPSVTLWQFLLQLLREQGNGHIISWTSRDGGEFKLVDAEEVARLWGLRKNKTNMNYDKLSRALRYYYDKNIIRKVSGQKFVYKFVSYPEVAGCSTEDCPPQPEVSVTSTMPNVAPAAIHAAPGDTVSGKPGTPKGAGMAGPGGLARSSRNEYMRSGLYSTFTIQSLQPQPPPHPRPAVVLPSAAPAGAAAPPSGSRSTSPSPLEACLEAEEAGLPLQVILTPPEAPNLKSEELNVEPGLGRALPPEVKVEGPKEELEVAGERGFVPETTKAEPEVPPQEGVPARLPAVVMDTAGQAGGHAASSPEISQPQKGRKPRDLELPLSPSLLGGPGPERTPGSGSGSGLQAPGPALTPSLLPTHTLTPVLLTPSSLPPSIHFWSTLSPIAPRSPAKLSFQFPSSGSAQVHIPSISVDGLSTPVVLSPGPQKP
The method, boiled down: as §1

In test [3] the target is T3, GABPA (Homo sapiens, UniProt Q06546 1-454).
T3 sequence: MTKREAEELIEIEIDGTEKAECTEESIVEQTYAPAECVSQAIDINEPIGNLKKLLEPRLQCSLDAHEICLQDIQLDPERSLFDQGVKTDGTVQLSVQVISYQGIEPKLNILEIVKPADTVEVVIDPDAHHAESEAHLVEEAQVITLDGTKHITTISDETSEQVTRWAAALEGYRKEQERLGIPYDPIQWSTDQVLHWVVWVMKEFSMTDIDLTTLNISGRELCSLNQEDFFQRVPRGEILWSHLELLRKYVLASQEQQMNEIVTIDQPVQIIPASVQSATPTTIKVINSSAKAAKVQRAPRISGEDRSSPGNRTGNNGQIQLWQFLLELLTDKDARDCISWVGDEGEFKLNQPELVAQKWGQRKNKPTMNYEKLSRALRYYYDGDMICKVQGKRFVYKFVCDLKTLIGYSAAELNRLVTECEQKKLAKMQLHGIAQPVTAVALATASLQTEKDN
The method, boiled down:
as §1

The target of test [4] is T4, ERG (Homo sapiens, UniProt P11308 1-479).
T4 sequence: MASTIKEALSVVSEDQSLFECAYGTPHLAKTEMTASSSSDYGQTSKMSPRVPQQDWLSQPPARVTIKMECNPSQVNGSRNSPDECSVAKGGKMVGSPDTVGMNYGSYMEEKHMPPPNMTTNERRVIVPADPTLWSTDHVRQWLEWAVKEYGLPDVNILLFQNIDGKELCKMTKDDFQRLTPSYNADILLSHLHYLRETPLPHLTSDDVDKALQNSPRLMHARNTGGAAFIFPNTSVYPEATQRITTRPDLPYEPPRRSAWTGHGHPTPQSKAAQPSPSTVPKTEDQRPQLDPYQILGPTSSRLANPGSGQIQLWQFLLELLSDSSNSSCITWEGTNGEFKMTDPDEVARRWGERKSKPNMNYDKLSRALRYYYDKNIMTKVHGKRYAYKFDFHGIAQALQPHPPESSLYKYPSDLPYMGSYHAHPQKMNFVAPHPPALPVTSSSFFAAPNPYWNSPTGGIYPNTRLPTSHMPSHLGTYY
The method, boiled down:
as §1

Test [5] has as its target ELF1 (Homo sapiens, UniProt P32519 1-619). The method, boiled down: as §1
Test [6] concerns the target T5, EHF (Homo sapiens, UniProt Q9NZC4 1-300).
T5 sequence: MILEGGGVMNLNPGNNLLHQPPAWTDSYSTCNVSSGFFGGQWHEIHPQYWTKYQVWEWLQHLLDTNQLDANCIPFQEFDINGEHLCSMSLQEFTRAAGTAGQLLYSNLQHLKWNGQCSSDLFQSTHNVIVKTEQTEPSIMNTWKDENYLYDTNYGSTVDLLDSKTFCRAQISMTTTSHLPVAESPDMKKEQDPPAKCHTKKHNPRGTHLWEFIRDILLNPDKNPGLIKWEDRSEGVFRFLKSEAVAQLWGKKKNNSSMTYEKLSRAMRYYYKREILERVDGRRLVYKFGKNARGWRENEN
The method, boiled down:
as §1

For test [7], the target named is SPI1 (Homo sapiens, UniProt P17947 1-270). The method, boiled down: as §1
Test [8] deals with SPIB (Homo sapiens, UniProt Q01892 1-262). The method, boiled down: as §1
SPIB, sequence (Q01892 whole entry): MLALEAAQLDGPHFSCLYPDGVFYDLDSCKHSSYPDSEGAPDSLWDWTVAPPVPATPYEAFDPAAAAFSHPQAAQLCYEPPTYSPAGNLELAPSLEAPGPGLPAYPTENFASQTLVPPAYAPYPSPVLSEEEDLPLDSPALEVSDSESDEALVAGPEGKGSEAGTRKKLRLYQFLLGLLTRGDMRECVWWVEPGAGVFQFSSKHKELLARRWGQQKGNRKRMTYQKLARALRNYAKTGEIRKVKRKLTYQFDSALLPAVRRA
In test [9] the target is T6, ELK3 (Homo sapiens, UniProt P41970 1-407).
T6 sequence: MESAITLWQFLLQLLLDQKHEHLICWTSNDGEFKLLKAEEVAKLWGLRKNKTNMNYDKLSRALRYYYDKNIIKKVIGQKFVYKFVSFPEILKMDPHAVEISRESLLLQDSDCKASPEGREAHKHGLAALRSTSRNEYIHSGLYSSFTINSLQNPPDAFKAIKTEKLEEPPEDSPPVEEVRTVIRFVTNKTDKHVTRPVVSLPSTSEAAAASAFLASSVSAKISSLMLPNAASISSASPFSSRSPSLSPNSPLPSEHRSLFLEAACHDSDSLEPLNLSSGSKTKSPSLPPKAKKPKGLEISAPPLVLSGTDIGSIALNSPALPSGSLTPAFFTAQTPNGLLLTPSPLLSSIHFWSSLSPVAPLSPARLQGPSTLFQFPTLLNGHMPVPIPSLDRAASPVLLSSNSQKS
The method, boiled down:
as §1

The target in test [10] is T7, FEV (Homo sapiens, UniProt Q99581 1-238).
T7 sequence: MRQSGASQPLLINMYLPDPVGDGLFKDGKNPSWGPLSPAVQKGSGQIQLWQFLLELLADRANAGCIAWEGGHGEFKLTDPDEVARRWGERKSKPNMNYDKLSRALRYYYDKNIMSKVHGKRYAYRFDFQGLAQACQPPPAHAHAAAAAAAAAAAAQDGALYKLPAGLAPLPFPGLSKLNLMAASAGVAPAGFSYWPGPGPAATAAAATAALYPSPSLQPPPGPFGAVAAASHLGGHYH
The method, boiled down: as §1

Test [11] addresses ETV5 (Homo sapiens, UniProt P41161 1-510). The method, boiled down:
as §1

For test [12], the target named is T8, SPIC (Homo sapiens, UniProt Q8N5J4 1-248).
T8 sequence: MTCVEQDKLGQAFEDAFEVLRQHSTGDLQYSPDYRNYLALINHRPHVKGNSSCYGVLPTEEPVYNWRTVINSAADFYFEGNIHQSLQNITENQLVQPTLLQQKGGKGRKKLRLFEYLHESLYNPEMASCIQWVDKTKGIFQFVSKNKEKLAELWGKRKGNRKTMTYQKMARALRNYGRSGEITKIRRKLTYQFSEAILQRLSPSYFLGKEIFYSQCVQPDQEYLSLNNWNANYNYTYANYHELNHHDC
The method, boiled down: as §1

The target in test [13] is ELF4 (Homo sapiens, UniProt Q99607 1-663). The method, boiled down:
as §1

For test [14], the target named is T9, ELK4 (Homo sapiens, UniProt P28324-2 1-405).
T9 sequence: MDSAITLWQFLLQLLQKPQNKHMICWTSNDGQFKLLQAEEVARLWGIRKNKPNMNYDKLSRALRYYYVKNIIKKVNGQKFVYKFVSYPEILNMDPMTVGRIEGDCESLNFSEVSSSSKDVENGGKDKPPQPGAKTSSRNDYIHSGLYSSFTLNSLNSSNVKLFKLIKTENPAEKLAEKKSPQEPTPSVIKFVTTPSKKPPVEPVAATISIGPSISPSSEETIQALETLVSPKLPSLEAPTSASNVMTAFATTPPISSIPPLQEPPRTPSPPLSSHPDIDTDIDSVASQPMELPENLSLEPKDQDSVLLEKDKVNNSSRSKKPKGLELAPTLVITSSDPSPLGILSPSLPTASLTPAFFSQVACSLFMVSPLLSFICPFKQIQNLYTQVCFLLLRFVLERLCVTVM
The method, boiled down: as §1

Test [15] deals with T10, ETV2 (Homo sapiens, UniProt O00321 1-342).
T10 sequence: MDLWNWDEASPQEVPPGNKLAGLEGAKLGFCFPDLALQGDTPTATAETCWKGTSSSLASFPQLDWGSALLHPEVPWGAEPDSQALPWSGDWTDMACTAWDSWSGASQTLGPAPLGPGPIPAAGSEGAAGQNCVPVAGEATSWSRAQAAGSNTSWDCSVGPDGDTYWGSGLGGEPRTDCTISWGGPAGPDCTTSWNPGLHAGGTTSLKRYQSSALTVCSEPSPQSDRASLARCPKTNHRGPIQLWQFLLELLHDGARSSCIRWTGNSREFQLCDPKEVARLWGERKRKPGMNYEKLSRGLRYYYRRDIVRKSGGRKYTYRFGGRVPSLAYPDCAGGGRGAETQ
The method, boiled down:
as §1

Test [16] addresses T11, ELF3 (Homo sapiens, UniProt P78545 1-371).
T11 sequence: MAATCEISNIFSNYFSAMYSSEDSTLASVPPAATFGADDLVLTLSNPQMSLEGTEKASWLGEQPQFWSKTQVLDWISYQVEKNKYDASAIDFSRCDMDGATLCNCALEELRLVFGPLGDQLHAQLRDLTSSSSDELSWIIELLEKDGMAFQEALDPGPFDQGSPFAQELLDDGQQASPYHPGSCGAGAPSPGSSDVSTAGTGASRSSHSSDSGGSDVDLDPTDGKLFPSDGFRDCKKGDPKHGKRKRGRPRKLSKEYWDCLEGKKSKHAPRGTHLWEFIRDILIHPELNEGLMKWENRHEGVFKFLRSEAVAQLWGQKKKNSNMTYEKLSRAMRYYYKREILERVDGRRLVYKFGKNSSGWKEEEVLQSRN
The method, boiled down:
as §1

For test [17], the target named is CRX (Homo sapiens, UniProt O43186 1-299). The method, boiled down: as §1
CRX, sequence (O43186 whole entry): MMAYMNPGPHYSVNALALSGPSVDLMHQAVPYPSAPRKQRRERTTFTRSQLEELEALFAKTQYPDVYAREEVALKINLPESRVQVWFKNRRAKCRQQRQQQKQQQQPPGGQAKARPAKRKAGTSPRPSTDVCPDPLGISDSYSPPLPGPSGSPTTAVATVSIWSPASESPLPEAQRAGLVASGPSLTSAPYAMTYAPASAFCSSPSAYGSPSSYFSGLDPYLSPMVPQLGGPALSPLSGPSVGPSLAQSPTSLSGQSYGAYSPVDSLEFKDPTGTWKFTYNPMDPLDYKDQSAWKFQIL
The target of test [18] is ETV1 (Homo sapiens, UniProt P50549 1-477). The method, boiled down: as §1
ETV1, sequence (P50549 whole entry): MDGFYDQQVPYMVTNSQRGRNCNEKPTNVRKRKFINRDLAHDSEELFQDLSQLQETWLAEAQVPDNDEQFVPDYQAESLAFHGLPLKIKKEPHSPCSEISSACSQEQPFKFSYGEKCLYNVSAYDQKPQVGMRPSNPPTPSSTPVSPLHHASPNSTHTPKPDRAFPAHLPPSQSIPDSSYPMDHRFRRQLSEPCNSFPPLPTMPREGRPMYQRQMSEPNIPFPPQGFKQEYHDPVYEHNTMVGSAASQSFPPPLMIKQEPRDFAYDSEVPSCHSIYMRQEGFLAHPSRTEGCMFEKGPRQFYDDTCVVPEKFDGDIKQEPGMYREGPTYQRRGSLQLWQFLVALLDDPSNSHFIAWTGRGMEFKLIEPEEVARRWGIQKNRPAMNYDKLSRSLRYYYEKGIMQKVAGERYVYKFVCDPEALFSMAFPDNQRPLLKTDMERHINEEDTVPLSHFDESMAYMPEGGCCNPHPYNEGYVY

ELF1, sequence (P32519 whole entry): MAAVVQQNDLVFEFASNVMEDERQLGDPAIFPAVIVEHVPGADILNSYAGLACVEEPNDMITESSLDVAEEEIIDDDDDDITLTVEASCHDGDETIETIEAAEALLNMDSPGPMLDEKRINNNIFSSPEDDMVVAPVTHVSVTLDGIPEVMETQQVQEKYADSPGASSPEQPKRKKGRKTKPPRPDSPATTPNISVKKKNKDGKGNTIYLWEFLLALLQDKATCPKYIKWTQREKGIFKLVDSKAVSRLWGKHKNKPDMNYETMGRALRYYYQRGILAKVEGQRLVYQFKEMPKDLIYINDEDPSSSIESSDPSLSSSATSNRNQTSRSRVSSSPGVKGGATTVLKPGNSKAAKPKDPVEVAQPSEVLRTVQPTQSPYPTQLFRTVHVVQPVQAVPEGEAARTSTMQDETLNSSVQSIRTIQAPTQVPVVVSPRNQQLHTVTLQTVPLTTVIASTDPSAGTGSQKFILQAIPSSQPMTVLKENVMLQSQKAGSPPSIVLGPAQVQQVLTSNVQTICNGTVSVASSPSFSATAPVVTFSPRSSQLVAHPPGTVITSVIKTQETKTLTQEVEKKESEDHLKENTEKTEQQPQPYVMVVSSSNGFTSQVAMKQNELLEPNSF
ETV5, sequence (P41161 whole entry): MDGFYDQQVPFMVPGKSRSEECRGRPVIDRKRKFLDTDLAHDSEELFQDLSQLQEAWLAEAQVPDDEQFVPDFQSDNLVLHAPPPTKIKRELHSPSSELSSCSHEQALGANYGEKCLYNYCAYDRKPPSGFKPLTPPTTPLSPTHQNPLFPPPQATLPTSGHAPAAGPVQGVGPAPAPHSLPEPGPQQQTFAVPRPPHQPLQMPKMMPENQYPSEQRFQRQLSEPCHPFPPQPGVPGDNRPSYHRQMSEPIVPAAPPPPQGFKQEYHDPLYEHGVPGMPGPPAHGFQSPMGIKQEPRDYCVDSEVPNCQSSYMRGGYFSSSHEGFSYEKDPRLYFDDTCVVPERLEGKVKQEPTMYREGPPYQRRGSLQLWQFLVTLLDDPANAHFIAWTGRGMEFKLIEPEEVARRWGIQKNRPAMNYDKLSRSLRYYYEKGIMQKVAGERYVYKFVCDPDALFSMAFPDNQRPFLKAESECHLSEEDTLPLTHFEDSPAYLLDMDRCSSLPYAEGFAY
ELF4, sequence (Q99607 whole entry): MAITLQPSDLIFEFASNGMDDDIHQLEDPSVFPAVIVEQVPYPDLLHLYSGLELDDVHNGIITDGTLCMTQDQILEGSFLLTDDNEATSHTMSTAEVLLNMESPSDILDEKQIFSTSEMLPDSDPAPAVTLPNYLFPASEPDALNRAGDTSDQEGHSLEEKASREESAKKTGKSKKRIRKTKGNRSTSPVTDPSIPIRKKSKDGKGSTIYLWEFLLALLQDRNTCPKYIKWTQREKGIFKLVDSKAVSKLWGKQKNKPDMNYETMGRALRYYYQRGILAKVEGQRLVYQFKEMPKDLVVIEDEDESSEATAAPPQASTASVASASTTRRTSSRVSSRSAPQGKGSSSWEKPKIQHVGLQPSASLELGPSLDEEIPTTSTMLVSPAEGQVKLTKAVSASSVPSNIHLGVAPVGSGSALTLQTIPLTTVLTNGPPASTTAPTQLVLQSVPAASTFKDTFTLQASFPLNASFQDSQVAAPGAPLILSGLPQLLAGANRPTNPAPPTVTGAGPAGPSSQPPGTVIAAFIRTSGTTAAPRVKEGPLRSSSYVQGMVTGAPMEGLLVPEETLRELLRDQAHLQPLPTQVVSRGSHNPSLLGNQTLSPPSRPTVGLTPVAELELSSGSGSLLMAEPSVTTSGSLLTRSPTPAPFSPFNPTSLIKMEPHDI

Take AAGCGG: the binding signal in test [1] is 1.13 fold enrichment (6-mer frequency, TF over GST control); in [2], 1.05 fold enrichment (6-mer frequency, TF over GST control); in test [3], 1.11 fold enrichment (6-mer frequency, TF over GST control); in test [4], 1.1 fold enrichment (6-mer frequency, TF over GST control); in test [5], 1.11 fold enrichment (6-mer frequency, TF over GST control); in test [6] it was 1.15 fold enrichment (6-mer frequency, TF over GST control). Besides, the binding signal in test [7] was 1.81 fold enrichment (6-mer frequency, TF over GST control); in test [8], 1.03 fold enrichment (6-mer frequency, TF over GST control); in test [9], 1.11 fold enrichment (6-mer frequency, TF over GST control); in test [10], 1.12 fold enrichment (6-mer frequency, TF over GST control); in test [11] it was 1.27 fold enrichment (6-mer frequency, TF over GST control); in test [12], 1.31 fold enrichment (6-mer frequency, TF over GST control). For the same sequence, the binding signal in test [13] is 1.01 fold enrichment (6-mer frequency, TF over GST control); in test [14], 1.14 fold enrichment (6-mer frequency, TF over GST control); in [15], 1.19 fold enrichment (6-mer frequency, TF over GST control); in test [16], 1.17 fold enrichment (6-mer frequency, TF over GST control); in test [17] it was 1.11 fold enrichment (6-mer frequency, TF over GST control); in test [18], 1.1 fold enrichment (6-mer frequency, TF over GST control).

ACCGCT: the binding signal in test [1] was 1.09 fold enrichment (6-mer frequency, TF over GST control); in test [2], 1.12 fold enrichment (6-mer frequency, TF over GST control); in test [3], 1.14 fold enrichment (6-mer frequency, TF over GST control); in test [4] it was 1.1 fold enrichment (6-mer frequency, TF over GST control); in [5], 1.07 fold enrichment (6-mer frequency, TF over GST control); in test [6] it was 1.09 fold enrichment (6-mer frequency, TF over GST control). Also, the binding signal was 1.03 fold enrichment (6-mer frequency, TF over GST control) in test [7]; 1.15 fold enrichment (6-mer frequency, TF over GST control) in [8]; 1.05 fold enrichment (6-mer frequency, TF over GST control) in test [9]; 1.17 fold enrichment (6-mer frequency, TF over GST control) in test [10]; 1.1 fold enrichment (6-mer frequency, TF over GST control) in test [11]; 1.13 fold enrichment (6-mer frequency, TF over GST control) in test [12]. Further, the binding signal in test [13] was 1.14 fold enrichment (6-mer frequency, TF over GST control); in test [14], 1.18 fold enrichment (6-mer frequency, TF over GST control); in test [15] it was 1.07 fold enrichment (6-mer frequency, TF over GST control); in test [16], 1.19 fold enrichment (6-mer frequency, TF over GST control); in test [17], 1.01 fold enrichment (6-mer frequency, TF over GST control).
